Assay results: ChEMBL document CHEMBL3988442, “University of Dundee, Small-Polar-MMV Screening Library” (2021)
Out of some 67,000 compounds screened, about 300 (0.45%) showed an effect of 50% or more. The full list was thinned out, with strong results kept by preference.

Each molecule was assayed against Polyketide synthase Pks13 (Mycobacterium tuberculosis (strain ATCC 25618 / H37Rv)) (UniProt I6X8D2) (assay: Mycobacterium tuberculosis Polyketide synthase 13 Thioesterase (PKS13)). Settings: 30 µM.
Sequence of Polyketide synthase Pks13 (Mycobacterium tuberculosis (strain ATCC 25618 / H37Rv)) (I6X8D2 whole entry): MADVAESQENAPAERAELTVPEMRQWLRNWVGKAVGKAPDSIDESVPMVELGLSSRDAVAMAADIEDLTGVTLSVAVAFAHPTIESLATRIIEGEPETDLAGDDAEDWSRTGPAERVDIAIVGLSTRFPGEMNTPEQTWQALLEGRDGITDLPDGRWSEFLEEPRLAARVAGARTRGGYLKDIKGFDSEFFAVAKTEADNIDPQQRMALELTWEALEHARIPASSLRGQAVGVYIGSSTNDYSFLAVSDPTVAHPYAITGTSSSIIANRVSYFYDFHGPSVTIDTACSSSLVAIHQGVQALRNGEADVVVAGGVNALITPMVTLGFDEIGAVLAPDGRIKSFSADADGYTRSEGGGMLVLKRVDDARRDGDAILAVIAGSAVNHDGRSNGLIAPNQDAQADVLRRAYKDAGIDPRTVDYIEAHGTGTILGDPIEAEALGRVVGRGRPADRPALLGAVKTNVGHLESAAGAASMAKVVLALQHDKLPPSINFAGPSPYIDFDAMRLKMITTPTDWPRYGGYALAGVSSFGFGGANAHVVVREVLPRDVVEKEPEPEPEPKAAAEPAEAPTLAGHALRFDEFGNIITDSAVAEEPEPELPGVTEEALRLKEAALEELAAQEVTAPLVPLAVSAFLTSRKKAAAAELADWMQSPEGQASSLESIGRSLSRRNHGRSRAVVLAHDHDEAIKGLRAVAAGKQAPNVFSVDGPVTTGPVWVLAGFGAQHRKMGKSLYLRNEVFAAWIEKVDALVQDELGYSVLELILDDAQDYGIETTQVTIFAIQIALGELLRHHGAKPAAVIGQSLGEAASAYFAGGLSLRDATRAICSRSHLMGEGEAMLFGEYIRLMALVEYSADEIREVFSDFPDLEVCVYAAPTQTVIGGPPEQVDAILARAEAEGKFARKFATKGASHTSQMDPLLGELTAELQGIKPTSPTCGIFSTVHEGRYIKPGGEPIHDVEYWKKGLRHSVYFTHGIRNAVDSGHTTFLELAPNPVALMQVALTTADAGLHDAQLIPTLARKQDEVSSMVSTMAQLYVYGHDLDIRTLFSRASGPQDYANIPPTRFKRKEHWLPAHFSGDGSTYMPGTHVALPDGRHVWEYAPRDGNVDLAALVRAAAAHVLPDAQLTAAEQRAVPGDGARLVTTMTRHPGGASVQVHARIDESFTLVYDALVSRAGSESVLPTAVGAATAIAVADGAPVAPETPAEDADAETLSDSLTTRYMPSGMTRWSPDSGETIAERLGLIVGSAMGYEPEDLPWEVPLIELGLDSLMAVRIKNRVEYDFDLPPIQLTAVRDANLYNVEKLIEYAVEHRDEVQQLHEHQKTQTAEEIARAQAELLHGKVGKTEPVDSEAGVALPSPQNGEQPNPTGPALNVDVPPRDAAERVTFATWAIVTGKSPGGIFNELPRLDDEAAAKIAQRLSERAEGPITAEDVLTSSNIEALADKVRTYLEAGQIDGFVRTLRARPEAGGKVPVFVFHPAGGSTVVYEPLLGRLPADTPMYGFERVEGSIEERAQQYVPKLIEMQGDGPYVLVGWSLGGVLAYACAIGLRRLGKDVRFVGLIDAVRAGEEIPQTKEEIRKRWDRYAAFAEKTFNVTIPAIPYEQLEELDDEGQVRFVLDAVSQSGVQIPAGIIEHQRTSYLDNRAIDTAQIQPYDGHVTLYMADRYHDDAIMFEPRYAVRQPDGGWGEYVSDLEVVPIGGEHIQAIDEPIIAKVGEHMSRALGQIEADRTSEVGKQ
Type: functional
Design: scale not given: in the data most compounds retested in dose-response had high values
With `CN(C)c1ncc2c(n1)C1(CCN(Cc3cccnc3)C1)COC2` (stereo unspecified) the Percent Effect was -30.2%.
`O=C(c1ccnnc1)N1C[C@H]2CCC[C@@H](OCc3cccnc3)[C@@H]2C1` was tested, and the Percent Effect was 8.09%.
`Nc1nccnc1CC1CCCN(Cc2c[nH]c3ccccc23)C1` (stereo unspecified) showed a Percent Effect of 15.3%.
For `Cn1cccc1-c1cc(C(=O)NCCCc2csc(N)n2)[nH]n1`, the Percent Effect was 3.3%.
`Cc1cc(-c2cnn(CCNC(=O)C3CC3)c2C2CC2)on1` showed a Percent Effect of -12%.
With `CCN(CC)C(=O)c1ccc(CNc2cncc(-n3cccn3)n2)cc1` the Percent Effect was -7.79%.
In the case of `COc1ccccc1-c1nc(C(=O)N(C)C)n2ccncc12`, the Percent Effect is reported as 11.7%.
`CN(C)C(=O)N[C@@H]1CN(C2CCOCC2)[C@@H]2CCCO[C@@H]21` showed a Percent Effect of -25.3%.
For `CCN(CC)[C@@H]1CN(Cc2cnn(C)c2)[C@@H]2COC[C@H]12`, the Percent Effect was -19.3%.
For `CN1CCCN(c2nccc(-c3c[nH]c4ccc(Br)cc34)n2)CC1`, the Percent Effect was -2.62%.
For `COCc1nc(C(=O)N2CCCC2c2ccc(OC)cc2)cs1` (stereo unspecified), the Percent Effect was 76.5%.
`CC(=O)NCC1CCN(C(=O)NCc2ccc3c(c2)OCCO3)CC1` was tested, and the Percent Effect was -0.159%.
`Cc1n[nH]c(SCC(=O)N2C[C@H]3CC[C@@H]2CN(c2ncccn2)C3)n1` showed a Percent Effect of 53.5%.
`Cc1cc(C)n(-c2nc(C(=O)NCCS(=O)(=O)N3CCCCC3)cs2)n1` showed a Percent Effect of 16%.
`CN1C(=O)[C@H]2CC[C@@H]1CN(C(=O)c1sccc1S(N)(=O)=O)C2` gave a Percent Effect of -33.4%.
With `CN(C)S(=O)(=O)N1CC[C@]2(O)CCN(c3ncccn3)C[C@@H]2C1` the Percent Effect was 5.3%.
`Cc1nc2c(Nc3ccc(C#N)cc3)nc(N)nc2n1C` was tested, and the Percent Effect was 18.1%.
For `COCc1nc(C(=O)N2CCCC2c2cccc(C)c2)cs1` (stereo unspecified), the Percent Effect was -1.31%.
`CC(C)NC(=O)NC(C)c1nc(-c2ccccc2)cs1` (stereo unspecified) showed a Percent Effect of 0.666%.
Work on `Cn1nc(C2CCCN(Cc3ccccc3)C2)c2nccnc21` (stereo unspecified) yielded a Percent Effect of 3.08%.
Molecule `CC(O)CN1CCC(CNCc2cccc(C(N)=O)c2)CC1` (stereo unspecified) has a Percent Effect of 108%.
`CCOC(=O)N1CCc2ccccc2C12CCNCC2` was tested, and the Percent Effect was 5.43%.
Work on `CN(C)C(=O)N1CC[C@]2(O)CCN(C(=O)c3ccc(C#N)nc3)C[C@@H]2C1` yielded a Percent Effect of -13.4%.
In the case of `N#Cc1cccnc1N1CCCC(CO)(CCOc2ccccc2)C1` (stereo unspecified), the Percent Effect is reported as -13.7%.
Molecule `Cc1cc2c(N)nc(=O)n(CC(=O)Nc3cccc(Cl)c3)c2s1` has a Percent Effect of 11.9%.
In the case of `CC(C)c1nnc(CN2CCCC3(CC2)CN(C)C(=O)O3)o1` (stereo unspecified), the Percent Effect is reported as -10.9%.
For `C[C@@H]1C[C@@H]2CCN(Cc3nccs3)C[C@H]2O1`, the Percent Effect was -25.2%.
With `COCc1noc(-c2ccc(N(C)Cc3cc(C)no3)nc2)n1` the Percent Effect was -8.23%.
`O=C(c1ccnnc1)N1CCN2C[C@H](Oc3cccnc3)C[C@H]2C1` gave a Percent Effect of -17.2%.
`Cc1ccsc1CN1CC[C@H]2OCC[C@@]2(C(=O)N2CCCO2)C1` was tested, and the Percent Effect was -17.7%.
In the case of `CN(C)C(=O)CN1C[C@@H]2CC[C@H](C1)N(C(=O)Cc1ccccc1Cl)C2`, the Percent Effect is reported as -15.3%.
`Cc1cc(C)n(-c2cncc(NCCNC(=O)C(C)C)n2)n1` gave a Percent Effect of 35.4%.
Work on `COc1ccc2c(c1)c(-c1nc(C)ncc1CN)cn2C` yielded a Percent Effect of -1.61%.
`Cn1cc(-c2ncc3c(c2C(=O)O)CCN(CC2CC2)C3)cn1` showed a Percent Effect of -9.1%.
Work on `CN1C[C@@H]2CN(C(=O)C3CC=CC3)C[C@@H]2C1=O` yielded a Percent Effect of -9.96%.
In the case of `CS(=O)(=O)NCc1cc(-c2cc(F)cc(F)c2)nc(N2CC[C@H](O)C2)n1`, the Percent Effect is reported as 147%.
Molecule `N#Cc1cccc(N2CCC(CO)(CCOc3ccccc3)CC2)n1` has a Percent Effect of 128%.
`O=C1CO[C@H]2CN(C3CCOCC3)C[C@H]2N1Cc1ccncc1` was tested, and the Percent Effect was -35.6%.
`CCc1nc(C2CCCN2C(=O)c2ncoc2CC)no1` (stereo unspecified) was tested, and the Percent Effect was -6.87%.
For `O=C(c1cccs1)N1C[C@@H]2OCCN(CC3CCCO3)[C@@H]2C1` (stereo partly specified), the Percent Effect was 8.57%.
`COC[C@H]1CC[C@H]2[C@H](CCN2S(=O)(=O)c2ccccc2)O1` gave a Percent Effect of 4.33%.
In the case of `CS(=O)(=O)NC[C@]12COC[C@H]1CN(C(=O)CCc1ccccc1)C2`, the Percent Effect is reported as -0.91%.
In the case of `Cn1c(NCCC(=O)N2CCCC2)c(C#N)c(=O)n(C)c1=O`, the Percent Effect is reported as 1.71%.
`Cc1cc(NCc2cccc(C#N)c2)ccc1Br` was tested, and the Percent Effect was 58.5%.
Work on `CC1(NC(=O)Cc2csc(NC(=O)c3ccccc3)n2)CCS(=O)(=O)C1` (stereo unspecified) yielded a Percent Effect of 51.1%.
Work on `O=C1[C@H]2CC[C@H](CN(c3ncnc4ccsc34)C2)N1CC1CC1` yielded a Percent Effect of 90.8%.
`Cc1ccc(NC(C)(C)c2nnnn2-c2ccc(Cl)cc2)c(C)c1` gave a Percent Effect of 43.2%.
With `Cc1nc(CNC(=O)N2CCN(c3ccc(Cl)cn3)CC2)no1` the Percent Effect was 7.54%.
With `CCOC(=O)[C@@H]1[C@@H](c2ccccc2)CN2CCN(S(C)(=O)=O)C[C@H]12` the Percent Effect was -1.54%.
With `CN(Cc1ccccn1)C1CCC[C@@H]2CN(CC3CC3)C[C@H]12` (stereo partly specified) the Percent Effect was -21.9%.
`CCOCC(=O)N1C[C@H]2CN(CC3CC3)C(=O)[C@H]2C1` showed a Percent Effect of -37.5%.
In the case of `Cc1cccc(CN2C(=O)CC[C@@H]3[C@H]2CCN3Cc2nccn2C)n1`, the Percent Effect is reported as -58.5%.
For `CNC(=O)N1CCc2cc(C(=O)NCC3CC3)c(NC(C)C)nc2CC1`, the Percent Effect was 51.5%.
Molecule `Cc1cc(-c2cnc(NC3CCCC3)nc2-c2ccco2)on1` has a Percent Effect of 27.1%.
`Cn1cc(C[C@H]2[C@H](N3CCOCC3)CCN2c2ncc(F)cn2)cn1` showed a Percent Effect of 56%.
`O=C([C@H]1COC[C@H]2CN(C3CCOCC3)C[C@H]21)N1CCCO1` was tested, and the Percent Effect was -30.7%.
In the case of `Cc1cc(CN2CCN(C(=O)C(C)C)[C@@H]3CS(=O)(=O)C[C@@H]32)ccc1F`, the Percent Effect is reported as -6.06%.
`CC(=O)N1[C@@H](C(=O)NCC2CC2)C[C@@H]2CN(Cc3ccco3)C[C@@H]21` showed a Percent Effect of -5.84%.
`O=C(c1ccc(-n2ccnc2)cc1)N1CCN(c2cnccn2)CC1` gave a Percent Effect of 64.5%.
For `Cc1cc(N2CCCC2c2cncc(N(C)C)n2)ncn1` (stereo unspecified), the Percent Effect was -0.232%.
`CC[C@H](C)[C@H](N)C(=O)Nc1nc(-c2cnc(N(C)C)nc2)cs1` showed a Percent Effect of 146%.
For `CC(=O)NCC(=O)N1C[C@H](OCc2cccnc2)[C@H]2COC[C@H]21`, the Percent Effect was -10.5%.
In the case of `Cc1cnc(N2CCC3(CCN(CC4CCCC4)C3=O)CC2)nc1`, the Percent Effect is reported as -3.7%.
`CN(C)C(=O)c1nc(-c2ccc(S(C)(=O)=O)cc2)c2ccccn12` was tested, and the Percent Effect was 48.7%.
Molecule `O=C(c1cnccn1)N1C[C@@H]2CC[C@H](C1)N(S(=O)(=O)c1cccnc1)C2` has a Percent Effect of 56.1%.
Molecule `N#Cc1nccnc1N1CCC(CSc2ccccc2)C1` (stereo unspecified) has a Percent Effect of 53.9%.
Molecule `Cc1ncc2c(n1)CN(Cc1nc3ccccc3o1)CC2` has a Percent Effect of -1.34%.
`Cc1cccc(C)c1Oc1ncccc1CNC(=O)C1(C)CCCNC1` (stereo unspecified) gave a Percent Effect of -21.7%.
Molecule `Nc1cc(C(=O)NCC2CCN(Cc3cccc(O)c3)C2)ccn1` (stereo unspecified) has a Percent Effect of -14.3%.
Work on `COc1cc(N2C[C@@H]3COC[C@]3(COCc3cccc(C)n3)C2)ncn1` yielded a Percent Effect of -18.9%.
Work on `COc1ncccc1CN1C[C@@H]2COC[C@]2(CNS(C)(=O)=O)C1` yielded a Percent Effect of 1.01%.
In the case of `CS(=O)(=O)N[C@@H]1CN(Cc2ccccc2)C[C@@H]2CCCO[C@@H]21`, the Percent Effect is reported as -27.1%.
Molecule `Nc1nc2c(c(=O)[nH]1)CCN(C(=O)c1cccc3nccnc13)C2` has a Percent Effect of 2.77%.
In the case of `COCCN1C(=O)C[C@@H]2[C@H]1CCN2C(=O)c1ccc[nH]1`, the Percent Effect is reported as -9.69%.
Work on `CC(O)CN1CCC(CNCc2ccc(C(N)=O)cc2)CC1` (stereo unspecified) yielded a Percent Effect of -12.3%.
In the case of `Cc1cnc2c(C(=O)N3CCCC(OCc4ccccn4)C3)cnn2c1` (stereo unspecified), the Percent Effect is reported as 81.5%.
`CN1CCN(C(=O)[C@H]2C[C@@H]3CN(c4ncc(F)cn4)C[C@@H]3N2C)CC1` showed a Percent Effect of -4.39%.
In the case of `N#Cc1ccc(N2CCCC(CO)(CCOc3ccccc3)C2)nc1` (stereo unspecified), the Percent Effect is reported as 13.8%.
In the case of `O=C(O)CSc1nccc(-c2ccc3c(c2)OCO3)n1`, the Percent Effect is reported as 51.8%.
`Cc1cc(C)c2cc(CNCc3cccnc3)c3nn(C)c(=O)n3c2c1` showed a Percent Effect of 112%.
In the case of `Cc1cc(C)cc(CN2C[C@@H]3OCCN(S(=O)(=O)N(C)C)[C@@H]3C2)c1`, the Percent Effect is reported as -14.4%.
Molecule `CNC(=O)c1cc2c(nc1NC(C)C)CCN(C(=O)NC(C)C)CC2` has a Percent Effect of 29.7%.
In the case of `Cc1nnc(C[C@@H]2COC[C@H]3CN(C(=O)c4ccco4)C[C@@H]23)o1`, the Percent Effect is reported as -27.6%.
Molecule `O=c1c(NCCCO)c(N2CCN(c3ccccc3)CC2)c1=O` has a Percent Effect of 4.71%.
With `O=S(=O)(c1ccc(N2CCCCC2)c2nonc12)N1CCCCC1` the Percent Effect was 29.3%.
`COCCN1C[C@H]2CC[C@@H]1CN(Cc1nc3ccccc3n1C)C2` showed a Percent Effect of -34.6%.
In the case of `CCCN1CCN(C(=O)c2cc[nH]n2)[C@H]2CS(=O)(=O)C[C@H]21`, the Percent Effect is reported as -8.12%.
For `Cc1nnsc1CN1C[C@H]2CC[C@@H]1CN(Cc1ccccn1)C2`, the Percent Effect was 2.49%.
Work on `CCc1ccccc1CN1CCN(Cc2ncc[nH]2)[C@H]2CS(=O)(=O)C[C@H]21` yielded a Percent Effect of -16.6%.
`Cc1ccc(N2CC[C@H]3O[C@@H](C(=O)N4CCCCO4)CC[C@H]32)nn1` was tested, and the Percent Effect was 14.6%.
Work on `O=C(COCC1CC[C@H]2[C@H](CCN2c2ncccn2)O1)N1CCCC1` (stereo partly specified) yielded a Percent Effect of 9.91%.
Work on `CCn1nc(C)cc1C(=O)N1C[C@@H]2C[C@@H](c3nnc(C)[nH]3)O[C@@H]2C1` yielded a Percent Effect of -31.5%.
In the case of `O=C(C[C@@H]1COC[C@H]2CN(C(=O)c3cccnc3)C[C@@H]12)N1CCOCC1`, the Percent Effect is reported as -5.25%.
`CNc1ncc(CN(C)C(=O)c2cccc(-n3cccn3)c2)cn1` was tested, and the Percent Effect was -5.61%.
`CC(C)(C)C(=O)N1CCCN(c2ncnc3nc(N)ccc23)CC1` gave a Percent Effect of 18.3%.
Molecule `Cn1ccc(C(=O)N2CCN(c3ncccn3)CC2)cc1=O` has a Percent Effect of 11.1%.
Work on `COc1ccc2nc(C3CC3)cc(C(=O)NCCc3nnc[nH]3)c2c1` yielded a Percent Effect of -11.9%.
Molecule `CCn1cc(-c2cc(C(F)F)n3nc(CC(=O)O)nc3n2)cn1` has a Percent Effect of 62.5%.
For `CCC(CC)C(=O)n1ccn(S(=O)(=O)c2ccc(C)cc2)c1=O`, the Percent Effect was 69.1%.
`CC(C)C(C)N1Cc2cccc(NCC(=O)N(C)C)c2C1` (stereo unspecified) showed a Percent Effect of -6.55%.
`CN(C)CC(=O)N1Cc2nc(C(=O)NCc3ccncc3)oc2C1` showed a Percent Effect of -7.86%.
Molecule `O=C1O[C@@H]2CN(c3ccncc3)C[C@@H]2N1CCCc1ccc(F)cc1` has a Percent Effect of -35.8%.
`Cc1ccc(N2CC[C@H]3OCC[C@@]3(C(=O)N3CCCO3)C2)nn1` gave a Percent Effect of -34%.
Molecule `COc1ccc2nc(C[C@@H]3C[C@@H](C(C)C)[C@H](CN(C)C)C=C3C)[nH]c2n1` has a Percent Effect of -71.1%.
Molecule `COc1cc(N2C[C@@H]3CC[C@H](C2)N(CC2CCC2)C3=O)ncn1` has a Percent Effect of -4.75%.
`Fc1cnc(N2CC[C@@H](N3CCOCC3)[C@@H]2Cc2ccccc2)nc1` showed a Percent Effect of -4.97%.
